GLP-1R inv ag – GLP-1 receptor (human) inverse agonism; P43220; actives 1.6% (n = 410,000); Potency, µM (titrated, usually from 38.3 µM), inactives show top-dose activity change, negative = inhibition, actives largely listed as inhibitors; HEK293 GLP-1R CRE-luciferase, luminescence, 24 h; GLP-1R form is constitutively active; note: potency is the fitted concentration of half-maximal effect; % is set by controls: 0 for no effect and ±100 for the full control effect; nearly all actives have a fitted effect of over 55% in size
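Assay principle: reduced luminescence from a cAMP-responsive reporter in HEK293 cells co-expressing a constitutively active GLP-1R. Conditions: 24 hr compound incubation, 37 deg C, 5% CO2.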
D3 antag – blocks the human D3 dopamine receptor; P35462; actives 2.5% (n = 360,000); AID 652054; max response, negative = inhibition, %; D3R cells, DiscoveRx beta-arrestin luminescence, antagonist mode; hits give low values; in the data active = max response below about -50%; inconclusive = no clear call, values can overlap the other calls; note: % is set by controls: 0 for no effect and ±100 for the full control effect
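Cells expressing the human receptor were seeded at 1500 cells/well, incubated overnight at 37 degrees C in 5% CO2, then exposed to library compounds with dopamine controls for 90 minutes at 37 degrees C before luminescent detection.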
GLP1R cytotox – cytotoxic in the GLP-1 receptor inverse agonist counter-screen | actives 0.13% (n = 410,000) | AID 624418 | HEK293 cAMP-luciferase reporter cells, luminescence, 24 h | Potency, µM (titrated, usually from 38.3 µM), without a hit: at the highest dose activity change, negative = inhibition, hits mostly inhibitors;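 note: loss of luciferase light is scored as toxicity; potency is the fitted concentration of half-maximal effect; % is set by controls: 0 for no effect and ±100 for the full control effect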
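Step one: seed cells (200 cells/uL, DMEM with 10% Nu serum, 1% pen-strep). Step two: 12-hour incubation at 37 deg C. Step three: pin 23 nL compound, incubate 24 hr. Step four: add luciferase reagent, read luminescence 12 min later.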
ClpP mod – qHTS Assay for Activators of ClpP. ATP-dependent Clp protease proteolytic subunit (Bacillus subtilis (strain 168)), P80244. purified B. subtilis ClpP, FRET peptide cleavage, 20 min. Potency, µM (titrated, usually from 57.5 µM), for inactives: at the top dose activity change, negative = active. actives 1.9% (n = 340,000). AID 651965, 2013; active = well fitted falling curve with a large enough effect; inconclusive = small, poorly fitted or top-dose-only effect; inactive = no such curve, though single readings can be large or run the other way; note: potency is the fitted concentration of half-maximal effect; the source files actives as falling curves though it sought activators and does not explain the sign; nearly all actives have a fitted effect of over 65% in size
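ClpP 10 microg/mL final, pH 8 Tris/KCl buffer with BSA, glycerol, Tween-20; compound pinned in; FRET-FV substrate; RT 20 min; Ex320/Em430; ΔFRET vs ADEP 5.8 microM, DMSO, no enzyme.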
D3 ag – agonists of human D3 dopamine receptor | P35462 | D3R DiscoveRx beta-arrestin cells, luminescence, 90 min | max activation, % | actives 0.58% (n = 410,000); in the data active = max activation above about 30%; note: 0% is about no effect
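Agonist mode: compounds and dopamine controls were applied to plated cells for 90 min at 37 degrees C after an overnight attachment at 1500 cells/well. Luminescent read-out followed 30 - 60 minutes at room temperature with DiscoveRx detection reagent.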
GLP1R ag – agonists of human GLP-1 receptor; P43220; HEK293 GLP-1R CRE-luciferase, luminescence, 4-6 h; cells express a hypersensitive GLP-1R form; Potency, µM (series often up to 45.6 µM), for inactives: at the top dose activation, actives largely listed as activators; actives 0.007% (n = 380,000); note: potency is the fitted concentration of half-maximal effect; % of control where 0% means no effect
Active calls of the source: *; ? = inconclusive; . = not tested or not shown; [ ] = remark or other dose. A selection: hits, their analogues and other compounds. The true share with any hit is near 5.7%. Unless noted, calls come from the whole dose curve; as a rule, active = well fitted curve in the direction sought with a large enough effect; inconclusive = small, poorly fitted or top-dose-only effect, or another doubt; inactive = no such curve, though single readings can be large; an effect the other way counts as inactive or inconclusive.

SMILES	GLP-1R inv ag	D3 antag	GLP1R cytotox	ClpP mod	D3 ag	GLP1R ag
CCc1[nH]c(=O)c(C#N)c2c1COC(C)(C)C2	81.4%	-24.8	5.8%	25.1µM*	0.1	5.7%
COc1cc(OC)nc(Oc2ccccc2C(=O)Oc2ccc(Cl)cc2)n1	3.16µM*	15.0	-21.1%	-0.4%	2.9	18.2%
O=C(COC(=O)CC(c1ccccc1)c1ccccc1)NCc1ccc(Cl)cc1	11.2µM*	17.1	6.0%	0.9%	6.3	-4.7%
CCc1ccccc1NC(=O)c1sc2nc(C)cc(C)c2c1N	27.9%	4.0	0.9%	31.6µM*	1.6	5.4%
CCCC[C@@H]1CNC(=O)C(=O)N1CCCc1cc(OC)c(OC)c(OC)c1	10.4%	31.7	1.8%	0.1%	30.5*	-3.5%
COC(=O)C1=C(CN2CCc3ccccc32)NC(=O)NC1c1cc(C)ccc1C (centres undefined)	8.91µM*	0.0	-23.6%	-2.2%	13.0	-12.0%
Cc1cc(C)n(-c2nc(NCC(C)O)c3c4c(sc3n2)CCCC4)n1 (centres undefined)	2.82µM*	-29.0	-17.4%	31.6µM*	1.0	16.7%
COc1ccc(CCC(=O)NC2CCCCC2)cc1	14.7%	1.9	-2.9%	1.3%	3.2	3.5%
CC(=O)c1coc2ccc(OCCN3CCCCC3)cc12	9.1%	-83.5*	5.8%	-3.9%	-36.3	-0.6%
CCC(C(=O)NCc1ccco1)N(C(=O)CNS(=O)(=O)c1ccc(C)cc1)c1ccccc1OC (centres undefined)	0.0%	0.0	1.1%	31.6µM*	-14.5	4.3%
N#CC(NC(=O)OCc1ccccc1)c1ccccc1 (centres undefined)	-29.6%	-54.3*	-23.2%	-0.4%	-17.5	7.4%
CCOc1ccc(NC(=O)CCc2nc3cccnc3n2Cc2ccc(OC)cc2)cc1	1.1%	.	0.5%	-0.1%	6.0	.
Cc1cc(=O)oc2c(C)c(OCC(=O)N(C)C)ccc12	11.4%	35.6	3.4%	15.8µM*	4.0	-18.1%
COc1cc(OC)c(Nc2c3c(nc4nc(-c5cccs5)nn24)CCCC3)cc1Cl	?	.	1.0%	-2.2%	3.5	.
Cc1cc(C(=O)NCC2CCCCC2)ccc1[N+](=O)[O-]	-27.6%	-12.9	4.3%	.	-9.1	14.7%
CN(C)S(=O)(=O)Oc1ccsc1C(=O)Nc1cccc(Cl)c1	-12.8%	5.1	6.4%	1.9%	2.7	14.4%
C[C@H](CCC(=O)OCc1cn(CC(=O)c2ccc(O)cc2)nn1)C1CC[C@H]2[C@@H]3CC[C@@H]4C[C@H](O)CC[C@]4(C)[C@H]3C[C@H](O)[C@]12C (some centres undefined)	?	36.7	-24.7%	-1.8%	43.6*	-0.5%
CN(CC(=O)NCC(c1ccco1)N1CCCCC1)S(=O)(=O)c1ccc(Cl)cc1 (centres undefined)	12.6µM*	-4.2	0.4%	-1.0%	-3.5	14.6%
COc1ccc(-c2nc(-c3ccc4c(c3)OCO4)[nH]c2-c2ccc(OC)cc2)cc1	?	16.7	?	10.5%	3.6	-14.5%
C=C1C=C(C)n2ncc(C(=O)Nc3cccc4cnccc34)c2N1	.	.	.	-8.2%	.	.
CCc1ccc(C(=O)NNC(=O)CCN2CCN(Cc3ccccc3)CC2)cc1	-12.5%	12.4	0.2%	.	-6.9	0.3%
COc1cc(C(=O)NCC(c2cccs2)N(C)C)cc(Cl)c1OC(C)C (centres undefined)	?	-76.1*	-11.0%	-8.6%	-10.1	8.0%
COc1ccccc1S(=O)(=O)N(C)C[C@H]1OCc2cnnn2CCCC(=O)N([C@H](C)CO)C[C@H]1C	13.7%	3.2	5.8%	-1.3%	3.2	-1.2%
CN1C(=O)C2(CCCCC2)C1c1ccccc1 (centres undefined)	2.7%	-76.5*	10.8%	-0.4%	-15.3	7.3%
Cc1ccc(C(=O)O)cc1N1CCCC1=O	-19.5%	-50.8*	-2.6%	.	-4.9	1.3%
SMILES	GLP-1R inv ag	D3 antag	GLP1R cytotox	ClpP mod	D3 ag	GLP1R ag
CC(=O)NC(Cc1cccc(C)c1)C(=O)NC1CCN(c2ncccc2[N+](=O)[O-])CC1 (centres undefined)	-5.5%	8.9	4.9%	15.8µM*	0.5	2.3%
CN1CCCCc2c1nc1ccccc1c2N (tested in a mixture with another compound)	0.0%	11.9	-8.0%	-15.4%	0.9	-4.9%
C=Cc1ccc(CSc2nnc(C)n3c2cc2occc23)cc1	-8.1%	.	-9.4%	-12.2%	-4.9	.
CCCCN1C(=O)C(CC(=O)NC2CCCCC2)CC(C(=O)N2CCOCC2)=C1C (centres undefined)	16.6%	-53.5*	1.6%	1.2%	8.3	0.7%
Cc1nn(-c2ccccc2)c2[nH]c(=O)c(CNCCN3CCOCC3)cc12	0.0%	-65.6*	-10.8%	-22.6%	1.5	-10.9%
COc1ccc(OC)c(NC(=O)CCN2CCN(c3ccccc3F)CC2)c1	?	1.5	-16.5%	-1.6%	64.2*	5.2%
COc1ccc(OCC(O)CN2CCN(c3ncccn3)CC2)cc1 (centres undefined)	-20.7%	?	-20.9%	1.1%	31.0*	-10.3%
N=C1N=C(N)c2cc3ccccc3cc21	.	.	.	.	4.4	-5.0%[96 µM]
O=C(c1cccc([N+](=O)[O-])c1)N1CCN(c2ccc(Nc3ccccc3)nn2)CC1	-12.6%	.	8.8%	-1.4%	9.2	.
Cc1[nH]nc2c1C(c1ccc(O)cc1)C1=C(CC(C)(C)CC1=O)N2 (centres undefined)	-29.8%	-16.8	0.2%	.	-5.2	6.6%
COC(=O)c1c(-c2ccc(OC)cc2)oc2ccc(-c3cc(OC)c(OC)c(OC)c3)cc12	8.8%	76.8	5.5%	4.2%	34.6*	15.1%
CC(C)(C)OC(=O)NCc1ccc(CNC(=O)c2nc[nH]c2C(=O)NCc2ccccc2)cc1	?	21.4	6.1%	-5.9%	12.2	9.2%
Cc1ccc(CNC(=O)CCC(=O)Nc2nnc(C3CCCCC3)s2)cc1	2.5%	-14.0	8.1%	28.2µM*	1.0	-2.4%
c1ccc(-c2cc(-c3nnco3)c3ccccc3n2)nc1	9.6%	-10.3	2.0%	.	-4.6	5.7%
Cc1ccc(C2=NNC(c3ccc(Cl)cc3)=Nc3ccccc32)o1	7.94µM*	11.1	-26.3%	1.6%	0.8	3.5%
Cn1ncc([N+](=O)[O-])c1C(=O)Nc1ccc2c(c1)OCCO2	-20.0%	23.2	-14.9%	31.6µM*	-2.2	-22.9%

Screens (PubChem)
